# From PubChem BioAssay (EPA / NIEHS)
# Active and inactive are the calls of the source. The calls were made as follows: active = hit-call score of the fitted dose curve at least 0.9, where 1 is the maximum; inactive = score below 0.9.
# Test: CCTE_Harrill_HTTr_Viability_MCF7: CCTE's 6-hour Cell Viability Assessment for the High-Throughput Transcriptomics (HTTr) Platform, in MCF-7 cells cultured in DMEM + 10% fetal bovine serum, Harrill Lab (AID 2284010)
# Method in brief: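 Viability measured through PI dye exclusion by high-content imaging at 6 h post-dosing.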
row,SMILES,outcome
1,[O-]/[N+](=N\O)c1ccccc1,inactive
2,CC(C)(O)CCc1ccccc1,inactive
3,CCOC(=O)COC(=O)c1ccccc1C(=O)OCC,inactive
4,Cc1ccc(C(C)(C)O)cc1,inactive
5,CC(=O)C1=C(C)[C@@H]2C[C@@]3(C1)[C@H](C)CC[C@H]3C2(C)C,inactive
6,CCCc1ccc(O)cc1,inactive
7,NS(=O)(=O)c1cc(C(=O)O)c(NCc2ccco2)cc1Cl,inactive
8,C1COCO1,inactive
9,CCCCCCCCCC(=O)OCC,inactive
10,CC(C)Cc1ccccc1,inactive
11,CCCO,inactive
12,COC(=O)C(C)Oc1ccc(Oc2ncc(C(F)(F)F)cc2Cl)cc1 (centres undefined),inactive
13,NC(N)=S,inactive
14,O=C(OCc1ccccc1)c1ccccc1O,inactive
15,NC(N)=NC(N)=NCCc1ccccc1,inactive
16,CC(=O)CCC(=O)O,inactive

row,SMILES,outcome
1,C=CC(C)CCCC(C)(C)O (centres undefined),inactive
2,CCCCCCCCCCCCCC(=O)OCC,inactive
3,Cc1ccncc1,inactive
4,c1coc(CNc2ncnc3nc[nH]c23)c1,inactive
5,CN(C)C,inactive
6,O=c1cc(-c2ccc(O)cc2)oc2cc(O)cc(O)c12,inactive
7,c1ccc2scnc2c1,inactive
8,Cc1cc(O)c2c(c1)C(=O)c1cc(O)cc(O)c1C2=O,inactive
9,CCCCCCCCCO,inactive
10,CC1=CCC(=C(C)C)CC1,inactive
11,CCCCCCOC(C)=O,inactive
12,NC(=O)c1c(Cl)cccc1Cl,inactive
13,CCCCCC(=O)O[C@]1(C(C)=O)CC[C@H]2[C@@H]3CCC4=CC(=O)CC[C@]4(C)[C@H]3CC[C@@]21C,inactive
14,CN1CCc2cccc3c2[C@H]1Cc1ccc(O)c(O)c1-3,inactive
15,CC(=O)C1C(=O)C=C(C)OC1=O (centres undefined),inactive
16,c1ccc(Cc2ccccc2)cc1,inactive

# Test: CCTE_Harrill_HTTr_Apoptosis_MCF7: CCTE's 6-hour Apoptosis Assessment for the High-Throughput Transcriptomics (HTTr) Platform, in MCF-7 cells cultured in DMEM + 10% fetal bovine serum, Harrill Lab (AID 2284011)
# Method in brief: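 Apoptosis in MCF-7 cells grown in DMEM with 10% fetal bovine serum was scored after a six hour exposure by high content imaging of caspase-3/7 activation (CellEvent Caspase 3/7 Green), with DMSO serving as negative control and baseline.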
row,SMILES,outcome
1,[O-]/[N+](=N\O)c1ccccc1,inactive
2,CC(C)(O)CCc1ccccc1,inactive
3,CCOC(=O)COC(=O)c1ccccc1C(=O)OCC,inactive
4,Cc1ccc(C(C)(C)O)cc1,inactive
5,CC(=O)C1=C(C)[C@@H]2C[C@@]3(C1)[C@H](C)CC[C@H]3C2(C)C,inactive
6,CCCc1ccc(O)cc1,inactive
7,NS(=O)(=O)c1cc(C(=O)O)c(NCc2ccco2)cc1Cl,inactive
8,C1COCO1,inactive
9,CCCCCCCCCC(=O)OCC,inactive
10,CC(C)Cc1ccccc1,inactive
11,CCCO,inactive
12,COC(=O)C(C)Oc1ccc(Oc2ncc(C(F)(F)F)cc2Cl)cc1 (centres undefined),inactive
13,NC(N)=S,inactive
14,O=C(OCc1ccccc1)c1ccccc1O,inactive
15,NC(N)=NC(N)=NCCc1ccccc1,inactive
16,CC(=O)CCC(=O)O,inactive

row,SMILES,outcome
1,C=CC(C)CCCC(C)(C)O (centres undefined),inactive
2,CCCCCCCCCCCCCC(=O)OCC,inactive
3,Cc1ccncc1,inactive
4,c1coc(CNc2ncnc3nc[nH]c23)c1,inactive
5,CN(C)C,inactive
6,O=c1cc(-c2ccc(O)cc2)oc2cc(O)cc(O)c12,inactive
7,c1ccc2scnc2c1,inactive
8,Cc1cc(O)c2c(c1)C(=O)c1cc(O)cc(O)c1C2=O,inactive
9,CCCCCCCCCO,inactive
10,CC1=CCC(=C(C)C)CC1,inactive
11,CCCCCCOC(C)=O,inactive
12,NC(=O)c1c(Cl)cccc1Cl,inactive
13,CCCCCC(=O)O[C@]1(C(C)=O)CC[C@H]2[C@@H]3CCC4=CC(=O)CC[C@]4(C)[C@H]3CC[C@@]21C,inactive
14,CN1CCc2cccc3c2[C@H]1Cc1ccc(O)c(O)c1-3,inactive
15,CC(=O)C1C(=O)C=C(C)OC1=O (centres undefined),inactive
16,c1ccc(Cc2ccccc2)cc1,inactive
